The source of these data is PubChem BioAssay (NCI).

This is part of a sample that, as a whole, favours compounds with a hit. Of some 83,000 tested, about 20% had one in any assay.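 Note: values are percent growth. 100 is the growth of untreated cells, values between 100 and 0 indicate rising inhibition; between -100 and 0 indicates cell death.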 Calls of active or inactive are those of the source. Rule for the calls: active = growth percent below 10; inactive = the rest.

In the test the test system is SK-MEL-28 melanoma. Kind of test: NCI-60 one-dose screen, 48 h (100 = growth as untreated, 0 = no growth, -100 = all killed). The conditions noted are these: 10 µM unless noted.
`Clc1ccccc1/C=C/c1nn2c(-c3ccncc3)nnc2s1`: the growth was 103% (inactive).

Turning to `COc1ccc(/C=N/Nc2nc(Nc3ccccc3)nc(Nc3ccc(S(N)(=O)=O)cc3)n2)cc1`, the growth was 78.5% (inactive).

For the compound `CS(=O)c1nccc(-c2c(-c3ccc(F)c(OCc4ccccc4)c3)nc3sccn23)n1` (stereo unspecified), the growth was 55.5% (inactive).

Take `COc1ccc2c(c1)c(-c1nn3c(=O)cc(-c4ccccc4)nc3s1)cn2C`: the growth is 51.5% (inactive).

Turning to `CC1(C)CC[C@]2(C(=O)N3CCCNCC3)CC[C@]3(C)C(=CC[C@@H]4[C@@]5(C)CCC(=O)C(C)(C)[C@@H]5CC[C@]43C)[C@H]2C1`, the growth was 104% (inactive).

Take `CCOC(=O)C1=C(C)Nc2nnc(Nc3ccccc3)n2C1c1ccccc1` (stereo unspecified): the growth is 89.9% (inactive).

Consider `Cc1nc(-c2cc3ccccc3c(N3CCN(C)CC3)n2)cs1`, for which the growth is 107% (inactive).

Take `Nc1n[nH]c2cccc(C#Cc3cccc(NC(=O)c4cccc(OC(F)(F)F)c4)c3)c12`: the growth was 30.3% (inactive).

Take `COc1c([C@@H](CC(C)C)OC(C)=O)ccc2c1C(=O)OCc1cc(C)cc(O)c1O2`: the growth is 59.1% (inactive).

`O=C1CSC(=O)N1Cc1cc2ccccc2nc1Cl`: the growth is 109% (inactive).

Consider `O=C1Nc2ccc(Cl)cc2/C1=C/c1ccc(OCc2ccc(Br)cc2F)cc1`, for which the growth was 105% (inactive).

With `COc1cc2oc(-c3cccc(NC(=O)c4cc(NC(=O)[C@H](C)N)ccc4Cl)c3)cc(=O)c2c(OC)c1OC`, the growth is 106% (inactive).

Regarding `COc1cc2oc(-c3cccc(NC(=O)c4cc(NC(=O)[C@H](C)NC(=O)OC(C)(C)C)ccc4C)c3)cc(=O)c2c(OC)c1OC`, the growth was 87% (inactive).

Take `C/C(=C(/C)C1CC1CCN(C(=O)c1ccc([N+](=O)[O-])cc1)S(=O)(=O)c1ccc(C)cc1)C1CCCCC1` (stereo unspecified): the growth was 101% (inactive).

On to `CN1CCN(c2nc(-c3cnc4ccccc4n3)cc3ccccc23)CC1`, for which the growth is 30.9% (inactive).

Turning to `CCNC(=O)Oc1ccc(/C(=C(/C)c2ccccc2)c2ccc(OCCN3CCCC3)cc2)cc1`, the growth was 56.2% (inactive).

As to `O=C(CSc1nnc(-c2cccs2)n1-c1ccccc1)Nc1ccc(F)cc1`, the growth was 104% (inactive).

Turning to `NS(=O)(=O)Oc1ccc2nc(Nc3ccc(F)c(F)c3)ccc2c1`, the growth was 98.5% (inactive).

In the case of `C#C[C@]1(O)CC[C@H]2[C@@H]3CC=C4c5sc(Nc6cccc(C)n6)nc5CC[C@]4(C)[C@H]3CC[C@@]21C`, the growth was -55% (active).

With `COc1cc(-c2nc(SCc3ccc(C)cc3)[nH]c(=O)c2C#N)ccc1OCc1ccccc1`, the growth is 101% (inactive).

Consider `CCOC(=O)Nc1cccc(-n2cnc3cc(-c4ccc(O)cc4)ccc32)c1`, for which the growth was 63.8% (inactive).

Consider `COc1cc(O)c2c(c1)[C@H]1O[C@@H]1C[C@H](O)[C@H](O)C(=O)/C=C\C[C@H](C)OC2=O`, for which the growth is 6.98% (active).

`CN1CCN(c2ccc(C(=O)/C=C/c3ccc(Cl)c(C(F)(F)F)c3)cc2)CC1`: the growth was 87.2% (inactive).

`Cc1ccccc1NC1CC(=O)N(c2ccc(Cl)cc2Cl)C1=O` (stereo unspecified): the growth was 105% (inactive).

On to `C/C(=C(/c1ccc(O)cc1)c1ccc(OCCN(C)C)cc1)c1ccc(Cl)cc1`, for which the growth was -74.1% (active).

For `C=CCn1c(SCC(=O)Nc2cccc(C(=O)/C=C/c3ccc(Cl)cc3)c2)nc2ccccc2c1=O`, the growth is 93.3% (inactive).

With `Cc1nn(-c2ccc(Br)cc2)c2nc(CCl)[nH]c(=O)c12`, the growth was 103% (inactive).

Take `Cc1cc2nc(C(Cl)Cl)nc(-c3ccco3)n2n1`: the growth was 87.6% (inactive).

Turning to `C=CCn1c(SCC(=O)c2ccc(OC)cc2)nnc1-c1ccc(OC)cc1`, the growth was 100% (inactive).

On to `ClC(Cl)c1nc(-c2cccs2)n2nc(-c3ccccc3)cc2n1`, for which the growth is -45.9% (active).

Regarding `COc1cc2c3c(n(CCCNC4CCCCC4)c(=O)c2cc1OC)-c1cc2c(cc1C3=O)OCO2`, the growth was 97% (inactive).

Turning to `C#CCOc1ccc(/C=N/Nc2nc(-c3cc(Cl)ccc3Cl)cs2)cc1`, the growth is 110% (inactive).

`CS(=O)(=O)c1ccc2c(c1)c1c(n2S(=O)(=O)c2ccc(Cl)cc2)CCCC1`: the growth is 64.2% (inactive).

For the compound `CC(=O)NC(C)(C)C(=O)N1CCC[C@H]1C(=O)NC(C)(C)C(=O)N[C@@H](C)C(=O)NC(C)(C)C(=O)NC(C)(C)C(=O)N[C@@H](CCC(N)=O)C(=O)NC(C)(C)C(=O)N[C@H](C(=O)NC(C)(C)C(=O)NCC(=O)N[C@@H](CC(C)C)C(=O)NC(C)(C)C(=O)N1CCC[C@H]1C(=O)N[C@H](C(=O)NC(C)(C)C(=O)NC(C)(C)C(=O)N[C@@H](CCC(N)=O)C(=O)N[C@@H](CCC(N)=O)C(=O)N[C@H](CO)Cc1ccccc1)C(C)C)C(C)C`, the growth was 32.1% [4.25 µM] (inactive).

Regarding `Cc1cn(-c2cc(NC(=O)c3cncc(C#Cc4cnc5ccc(O[C@@H]6CCOC6)nn45)c3)cc(C(F)(F)F)c2)cn1`, the growth is -46.9% (active).

With `O=C(O)CNS(=O)(=O)c1ccc(Oc2ccc(S(=O)(=O)NCC(=O)O)cc2)cc1`, the growth is 101% (inactive).
